# Screening results as filed in PubChem BioAssay.
# PI4K2A block = blocks human PI4K2A kinase activity. activity change, negative = inhibition, % at 76.9 µM. AID 1346378. 0.13% of 420,000 active. purified PI4K2A, ADP-Glo luminescence, 1 h; hits give low values; in the data active = activity change below about -50%; inconclusive = mostly about -30% to -49%;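 also: -100% = wells without enzyme as full effect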
#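 In this quantitative HTS, ADP production by PI4K2A was quantified luminescently after 1 h at ambient temperature; 100 microM adenosine served as plate-quality control.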
# GoLoco inh red = inhibitors of human Gai1-RGS12 GoLoco interaction (red fluorophore) | P63096 | Gai1:RGS12 GoLoco peptide FP, rhodamine, 10 min | Potency, µM (series often up to 61.6 µM), without a hit: at the highest dose activity, negative = inhibition, most hits filed as inhibitors | 0.44% of 230,000 active; active = well fitted inhibition curve with a large enough effect, not every such curve was filed as active; inactive = no such curve, though single readings can be large or run the other way; also: potency is read from the fitted curve at half-maximal effect; nearly all actives have a fitted effect of over 30% in size
# Pin1 inh = blocks the human prolyl isomerase Pin1. AID 504891. Q13526. Potency, µM (titrated, usually from 115 µM), for the others: at the top dose activity, negative = inhibition, actives largely listed as inhibitors. Pin1 FP peptide displacement, HiFluor488, 10 min. 0.009% of 390,000 active; active = well fitted inhibition curve with a large enough effect in the polarisation, with a control signal flat, not every such curve was filed as active; inconclusive = small, poorly fitted or top-dose-only effect, or effect the other way, or a change in a side signal; inactive = no such curve, though single readings can be large or run the other way; the % refers to the polarisation; also: potency is read from the fitted curve at half-maximal effect
# Target sequence (Q13526 whole entry, looked up): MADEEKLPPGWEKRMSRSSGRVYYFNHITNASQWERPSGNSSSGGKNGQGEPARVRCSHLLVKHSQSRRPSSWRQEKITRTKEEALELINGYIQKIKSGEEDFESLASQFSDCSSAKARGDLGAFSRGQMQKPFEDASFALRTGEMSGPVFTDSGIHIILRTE
# PI5P4Ka inh = PI5P4K alpha (human) kinase inhibition; P48426; 1.2% of 330,000 active; PI5P4Kalpha enzyme, ADP-Glo luminescence, 60 min; hits give low values; max response, %; AID 652105; active = max response of -50% or lower; inconclusive = between -30% and -50%; inactive = -30% or higher; also: value at the top dose of about 77 µM
# Target sequence (P48426 whole entry, looked up): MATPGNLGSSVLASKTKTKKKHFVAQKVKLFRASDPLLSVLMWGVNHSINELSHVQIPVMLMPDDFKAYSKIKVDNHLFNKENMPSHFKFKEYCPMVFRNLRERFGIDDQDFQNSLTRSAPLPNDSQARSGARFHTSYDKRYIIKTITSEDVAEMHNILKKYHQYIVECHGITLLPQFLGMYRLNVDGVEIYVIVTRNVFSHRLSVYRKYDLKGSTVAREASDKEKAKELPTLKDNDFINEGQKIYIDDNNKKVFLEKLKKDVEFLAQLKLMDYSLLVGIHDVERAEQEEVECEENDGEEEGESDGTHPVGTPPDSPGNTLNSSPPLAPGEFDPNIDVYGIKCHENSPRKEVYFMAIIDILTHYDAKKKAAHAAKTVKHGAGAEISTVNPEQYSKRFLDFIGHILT
#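 Compounds were pin-transferred onto PI5P4Kalpha and substrate in HEPES pH 7.4 buffer with EGTA, CHAPS and 5% DMSO. ATP (5 microM final) started the reaction, which ran 60 minutes at room temperature before ADP-Glo detection.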
# PGK inhibitor = T. brucei PGK inhibition; AID 602233; P07378; PGK/GAPDH coupled, Kinase-Glo luminescence, 60 min; 0.043% of 380,000 active; Potency, µM (doses to about 57.5 µM), inactives show at the top dose activity change, negative = inhibition, hits mostly inhibitors; also: potency is read from the fitted curve at half-maximal effect; nearly all actives have a fitted effect of over 60% in size
#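 Luminescent ATP detection (Kinase-Glo Plus) follows a 60-minute room-temperature incubation, with wells lacking PGK as controls. Buffer: 100 mM TEA (pH 7.6), 5 mM MgCl2, 0.01% Tween-20. Coupling enzyme GAPDH (100 nM final) supplies unstable 1,3-BPG in-well.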
# GCN5L2 inh = GCN5L2 (KAT2A) acetyltransferase inhibition; Q92830; GCN5L2 HAT assay, ThioGlo1 CoA-SH fluorescence; Potency, µM (top dose mostly 58.9 µM), without a hit: top-dose activity change, negative = inhibition, usual class: inhibitors; 0.21% of 390,000 active; also: potency is read from the fitted curve at half-maximal effect
#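 Titration-based screen in which CoA formation is detected via maleimide probe ThioGlo1 (50uM) turning fluorescent on thiol reaction; substrates H3(1-25) 75uM and acetyl-CoA 70uM, GCN5L2 20nM, 20 min incubation at room temperature.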
# * = called active by the depositor; i = inactive; ? = inconclusive; / = no result given; [ ] = dose if it differs, or a comment. Compounds with a hit are over-represented: about 1.2% of the library has one in this group of screens. Unless noted, calls follow the shape of the dose curve; as a rule, active = well fitted curve in the direction sought with a large enough effect; inconclusive = small, poorly fitted or top-dose-only effect, or another doubt; inactive = no such curve, though single readings can be large; an effect the other way counts as inactive or inconclusive. Unless noted, % is scaled to controls: 0 for no effect and ±100 for the full control effect.
SMILES,PI4K2A block,GoLoco inh red,Pin1 inh,PI5P4Ka inh,PGK inhibitor,GCN5L2 inh
O=C(C(=O)N1CCN(C(=O)OCc2ccccc2)CC1)c1cccs1,-2,/,/,8,/,/
O=C(Nc1ccc(Br)cc1)c1cc([N+](=O)[O-])cc([N+](=O)[O-])c1,2,/,6%,-3,7%,-21%
Cc1ccc(-n2nc(-c3ccco3)cc2C(=O)O)cc1,2,-9%,?,-51*,-20%,0%
CCc1ccc(S(=O)(=O)c2nnn3c2nc(N2CCCC2)c2sccc23)cc1,-1,/,0%,/,i,-15%
CN(C)S(=O)(=O)N1CCC(Oc2ccc(C(=O)NCCc3cscn3)cc2)CC1,-10,/,-9%,1,0%,-17%
Cc1ccc(SCCC(=O)OC(C(=O)NC(N)=O)C(C)C)cc1 (stereo unspecified),1,0%,2%,-67*,i,-5%
COc1ccc(NC(=O)CN(C)C(=O)c2cccc(Oc3ccccc3)c2)cc1,-1,/,-4%,-1,-10%,2%
N#CC1=C(N)Oc2cc(N)ccc2C1c1ccsc1 (stereo unspecified),-2,8%,-7%,-19,-3%,1%
ICCc1ccccc1,/,3.2µM*,/,/,/,/
CCS(=O)(=O)N1CCC2(CC1)OCCN2S(=O)(=O)c1ccccc1,1,/,/,-2,0%,/
Cc1cccc2c(N=Nc3ccc(S(=O)(=O)Nc4cccc(Cl)c4)cc3[N+](=O)[O-])c(O)[nH]c12,-6,3%,8%,-71*,-6%,-5%
Cc1ccc([N+](=O)[O-])cc1-c1ccc(/C=C(\C#N)c2[nH]nc(N)c2C#N)o1,4,4%,?,-55*,-2%,-3%
O=C(OCC(=O)N1CCN(c2ccccc2)CC1)c1cc(Br)ccc1Cl,-4,/,-2%,10,-7%,-9%
N#C/C(=N\Nc1ccc(S(=O)(=O)N2CCc3ccccc32)cc1)C(N)=S,-11,1%,1%,-62*,2%,-12%
O=C(C1CCCN(S(=O)(=O)c2cccc3cccnc23)C1)N1CCc2ccccc21 (stereo unspecified),-1,-3%,-1%,-7,i,-15%
Cc1cccc(C(=O)OCC(=O)N2CC(C)OC(C)C2)c1C (stereo unspecified),3,/,2%,1,2%,1%
CCC(C)NC(=O)C1CCN(S(=O)(=O)c2ccc3c(c2)CC(C)N3C(C)=O)CC1 (stereo unspecified),0,/,2%,-1,-9%,-6%
CC(=O)c1ccc(NC(=O)CN2C(=O)CCc3cc(S(=O)(=O)N4CCC(C)CC4)ccc32)cc1,-9,/,-2%,/,25µM*,1%
Cc1cc(C)c(C#N)c(=N)o1,-3,22µM*,?,?,-8%,-6%
Cc1ccc(C2NC(=S)N3C(c4ccc(C)cc4)NC(=S)N23)cc1 (stereo unspecified),-12,/,/,-79*,6%,/
CCOC(=O)c1c(C)sc(-c2c(-c3cc(C)ccc3C)[nH]c3c2c(=O)n(C)c(=O)n3C)c1O,-7,/,?,/,-1%,-13%
CC1(C(=O)NS(=O)(=O)c2ccc(Cl)cc2)CCN1C(=O)CC1CC1 (stereo unspecified),-4,/,/,-1,/,/
CCC(=O)OC1(C)C(=O)C=C2C=C(c3ccc(C#N)cc3)OC=C2C1=O (stereo unspecified),-5,1%,-20%,-68*,-13%,/
COCCNS(=O)(=O)c1ccc(OCC(=O)N2CCc3ccccc3C2)c(Cl)c1,4,/,-1%,0,8%,-15%
Cc1ccc(Nc2n[nH]c(=S)s2)c(C)c1,0,/,/,-88*,-3%,/
SMILES,PI4K2A block,GoLoco inh red,Pin1 inh,PI5P4Ka inh,PGK inhibitor,GCN5L2 inh
C/[N+]([O-])=C\c1coc2ccccc2c1=O,-2,-4%,-8%,-10,-1%,-2%[0.501 µM]
O=c1c2c(-c3ccc(Cl)cc3)csc2ncn1/N=C/c1cccc([N+](=O)[O-])c1O,0,12%,?,-71*,-3%,?
Nc1nc(SCC(=O)c2ccc(F)cc2)n[nH]1,-1,7%,-14%,-55*,-6%,1%
CC(C)c1nc2ccc(C(=O)NCc3ccccc3Br)cc2o1,1,/,-9%,/,i,2%
Cc1ccccc1NC(=O)c1c(C)[nH]c(=S)c(C#N)c1-c1ccco1,-8,19%,6%,-63*,-8%,44%
CC1=NN(c2cc(Cl)c(S(=O)(=O)O)cc2Cl)C(=O)C1,-17,/,?,1,?,/
O=C(N/N=C/c1ccc2ncccc2c1)c1ccco1,-2,7%,-9%,-77*,-14%,-15%
O=C1NC(=S)S/C1=C\c1coc2ccccc2c1=O,-5,20%,31%,-73*,/,-5%
Cc1ccc(NC(=O)c2cc(NC(=O)/C=C\C(=O)O)ccc2N2CCCCC2)cc1,-3,/,-2%,-69*,-10%,-10%
COc1cc(/C=C/c2[nH]c(=O)[nH]c(=O)c2[N+](=O)[O-])cc(OC)c1O,-19,/,-2%,-88*,-7%,-12%
CC[n+]1c(C)sc2c3ccsc3ccc21,-2,40%,-1%,?,0%,-14%
Oc1c(Br)cc(Br)cc1/C=N/c1nccs1,-1,/,-10%,-55*,-4%,-4%
COc1cccc(Nc2n[nH]c(=S)s2)c1,2,0%,?,-82*,-9%,4%
N#C/C(=C\c1ccc(-c2cccc([N+](=O)[O-])c2)o1)C(=O)Nc1nc(-c2cccs2)cs1,-7,25%,16%,-52*,-3%,0%
CCN(CC)c1ccc(NC(=O)COC(=O)c2cccs2)cc1,-2,2µM*,3%,/,-1%,-5%
Cc1[nH][nH]c(=O)c1C(c1ccc(-c2ccc(F)cc2)o1)c1c(C)[nH][nH]c1=O,?,0%,-1%,4,2%,-4%
CC(C)Oc1ccc(C(=O)Nc2nc3ccccc3[nH]2)cc1,-56*,/,-2%,-6,?,-5%
CC(C)C[C@@H]1CC2=C(C(=O)OC(C)(C)O2)[C@H](c2ccc(Cl)cc2)O1,5,/,/,-5,/,/
Cc1cccc(N2CCN(C(=O)c3ccc4c(c3)NC(=O)C(CSCc3cccc(F)c3)N4)CC2)c1C (stereo unspecified),/,/,/,/,/,28µM*
COc1cc(/C=C2\SC(N)=NC2=O)cc(Br)c1O,3,/,?,-71*,-1%,?
NC(=O)c1ccc2c(c1)S(=O)(=O)c1ccccc1C2=O,1,17%,-13%,-7,-2%,-4%
COc1ccc(C=C2SC(=S)NC2=O)cc1,-1,/,6%,-86*,i,/
